Test results reported in PubChem BioAssay AID687041 (Broad Institute, 2013).
Potency and affinity values are given separately. Calls of active or inactive are those of the source.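 Rule for the calls: active = compounds lowering miR-122 whose fitted half-maximal concentration is at most twice the top tested dose; inconclusive = flat fit with moderate reduction, or poor fit quality; inactive = the rest.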

Experiment: miR-122 quantity in Huh7 after inhibitor exposure – cell-based, RT-qPCR, dry powder, orthogonal assay for miR-122 inhibitor project, dose response (AID 687041)

In the case of `O=C(CN1CCOCC1)Nc1ccc(Br)cc1C(=O)c1ccccc1`, the outcome is reported as “inactive”.
